The values below come from PubChem BioAssay (NCATS).

A number with no mark means an inactive call. Entries that show only a call come without a potency. Active and inactive are the calls of the source. Calls come from the whole dose curve; as a rule, active = well fitted inhibition curve with a large enough effect; inconclusive = small, poorly fitted or top-dose-only effect; inactive = flat fitted curve, though single readings scatter.

This test has as its system Nanoluciferase (engineered Oplophorus gracilirostris luciferase). Briefly: Primary Nanoluciferase (NLuc) qHTS assay for identification of artifact compounds. (AID 1845222). As to conditions: NLuc-conditioned medium, Nano-Glo luminescence, 5 min; series mostly up to 54.1 µM. A digest of the protocol: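 Diluted conditioned medium from NLuc-expressing S16 cells treated with compounds for 15 min at room temperature, then Nano-Glo substrate added; luminescence read after 5 min. Percent inhibition versus no-enzyme and DMSO controls fitted to 4-parameter Hill equation.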
Consider `CC(C)N(CCCNC(=O)Nc1ccc(C(C)(C)C)cc1)C[C@H]1O[C@@H](n2ccc3c(N)ncnc32)[C@H](O)[C@@H]1O`, for which the Potency entry is “inactive”. On to `CC1(CO)CCCC2(C)C3COC(=O)C3=CC(O)C12` (stereo not given), for which the Potency entry was “inactive”. On to `CC(O)C1CCC2C3CCC4CC(OC5OC(C(=O)O)C(O)C(O)C5O)CCC4(C)C3CCC12C` (stereo not given), for which the Potency result was “inactive”. Still for that read-out and setting: with `C/C=C/C(=O)OC1/C=C/C(O)C(OC(C)=O)CCC(=O)OC1C` (stereo not given) the entry was “inactive”.

On to `C[C@@H]1CCC2C(C)(C)[C@H](O)[C@H](O)C[C@]2(C)[C@@]12Cc1c(O)cc3c(c1O2)CN(CCCC(=O)O)C3=O` (stereo not given in full), for which the Potency result is “inactive”. Take `COc1ccc(CC(NC(C)=O)C(=O)O)cc1` (stereo not given): the Potency entry is “inactive”. The same measure, in the same setting: the same measure for `CCc1cc(CC[C@]2(C3CCCC3)CC(O)=C(Cc3nc4nc(C)cc(C)n4n3)C(=O)O2)cc(CC)n1`: “inactive”; for `CC(C)=CCC(O)[C@](C)(O)C1[C@H](O)C[C@@]2(C)C3CC=C4C(C[C@H](O)[C@@H](O[C@@H]5O[C@H](CO)[C@@H](O)[C@H](O)[C@H]5O)C4(C)C)[C@]3(C)C(=O)C[C@]12C` (stereo not given in full): “inactive”; for `C=C(COC(=O)CC(C)C)C1Cc2cc(C(C)=O)ccc2O1` (stereo not given): “inactive”. In the case of `C/C=C(\C)C(=O)OC[C@H]1O[C@@H](O[C@H]2[C@@H](O[C@H]3O[C@H](COC(=O)/C(C)=C/C)[C@@H](O)[C@H](O)[C@H]3O[C@@H]3O[C@H](CO)[C@@H](O)[C@H](OC(=O)/C(C)=C/C)[C@H]3O)O[C@H](COC(=O)/C(C)=C/C)[C@@H](O)[C@@H]2O)[C@H](O)[C@@H](O)[C@@H]1O`, the activity, negative = inhibition is -1.03% [at 11.6 µM]. Turning to `C/C(=C\C(=O)C[C@@]12C(=O)O[C@]3(C)CC[C@H]1C[C@H]23)C(N)=O`, the Potency result is “inactive”. Still for that read-out and setting: the same measure for `C=C1C(OC(C)=O)CCC2(C)CCC(C(C)(C)O)CC12` (stereo not given): “inactive”; for `CCCC1=CC2=C(CO1)C(=O)C(C)(O)C(OC(=O)c1c(C)cc(OC)cc1O)C2` (stereo not given): “inactive”.

Consider `C=C1CCC2C(C)(C)CC(O)CC2(C)C1CCC(C)CC(=O)O` (stereo not given), for which the Potency result is “inactive”. As for `CC(C)[C@@](O)(c1ccc2cc(OC(F)F)c(OC(F)F)cc2c1)c1cn[nH]n1`, the Potency entry was “inactive”. Still for that read-out and setting: the same measure for `O=C(NCC(=O)N1CCCC1)Nc1ccc2ccccc2c1`: “inactive”; for `Cc1ccc(-c2c(-c3nn(C)c4ncnc(N5CC[C@H](N6CCCCC6)C5)c34)cnn2C)cc1`: “inactive”; for `CC(=O)O[C@H]1[C@H](O[C@H]2CC[C@]34C[C@]35CC[C@]3(C)[C@@H]([C@@]6(C)CC[C@@H](C(C)(C)O)O6)[C@@H](O)C[C@@]3(C)[C@@H]5C[C@H](O[C@@H]3O[C@H](CO)[C@@H](O)[C@H](O)[C@H]3O)[C@H]4C2(C)C)OC[C@@H](OC(C)=O)[C@@H]1O`: “inactive”. For `CC1(C)CC[C@]2(C(=O)O[C@@H]3O[C@H](CO)[C@@H](O)[C@H](O)[C@H]3O)CC[C@]3(C)C(=CCC4[C@@]5(C)CC[C@H](OC6OC(C(=O)O)C(OC7OC(CO)C(O)C(O)C7O)C(O)C6O)C(C)(C)C5CC[C@]43C)C2C1` (stereo not given in full), the activity, negative = inhibition was 0% [at 11.6 µM]. On to `CCCCNc1nc(N)c2[nH]c(=O)n(Cc3ccc(OCCN(C)C)nc3)c2n1`, for which the Potency result was “inactive”.

With `OCC(O)C(c1c[nH]c2ccccc12)c1c[nH]c2ccccc12` (stereo not given), the Potency result is “inactive”.

Regarding `C[C@@H]1O[C@@H](O[C@H]2[C@H](O)[C@@H](O[C@@H]3O[C@H](CO)[C@H](O)[C@H](O)[C@H]3O)[C@H](O[C@H]3CC[C@@]4(C)C(CC[C@]5(C)C4CC=C4[C@@H]6CC(C)(C)CC[C@]6(C(=O)O[C@@H]6O[C@H](CO)[C@@H](O)[C@H](O)[C@H]6O)CC[C@]45C)C3(C)C)O[C@@H]2C(=O)O)[C@H](O)[C@H](O)[C@H]1O` (stereo not given in full), the activity, negative = inhibition was 2.46% [at 11.6 µM]. Regarding `C/C=C1\[C@H](O[C@@H]2O[C@H](CO)[C@@H](O)[C@H](O)[C@H]2O)OC=C(C(=O)OCCc2ccc(O)cc2)[C@H]1CC(=O)OCCc1ccc(O)cc1`, the Potency result is “inactive”. Consider `CC1CC2(O)OC(=O)C3=C2C(CCC3)[C@@]12C[C@@H](c1ccoc1)OC2=O` (stereo not given in full), for which the Potency entry was “inactive”. Take `C/C=C1/[C@H](O[C@@H]2O[C@H](CO)[C@@H](O)[C@H](O)[C@H]2O)OC=C(C(=O)OC)[C@H]1CC(=O)OCCc1ccc(OC(=O)C[C@@H]2C(C(=O)OC)=CO[C@@H](O[C@@H]3O[C@H](CO)[C@@H](O)[C@H](O)[C@H]3O)/C2=C/C)cc1`: the activity, negative = inhibition was 2.4% [at 11.6 µM].

As to `CC(C)c1ccc2c(c1)C(=O)CC1C(C)(C(=O)O)CCCC21C` (stereo not given), the Potency result is “inactive”. The same measure, in the same setting: with `CC(C)CC(c1c(O)c(C=O)c(O)c(C=O)c1O)C1CCC(C)(O)C2CC(C(C)(C)O)CCC12C` (stereo not given) the entry was “inactive”; with `COC(=O)C1=COC(O[C@@H]2O[C@H](CO)[C@@H](O)[C@H](O)[C@H]2O)C2C(C)C(=O)CC12` (stereo not given in full), “inactive”. The same measure, in the same setting: with `COc1cccc(OC)c1-c1cc(C(=O)N[C@@H](CC(C)C)C(=O)O)nn1-c1ccnc2cc(Cl)ccc12` the entry was “inactive”.

Turning to `CC(=O)OC/C(=C/C(=O)O)CC[C@@H]1C(CO)=CC[C@@H]2C(C)(C)CCC[C@@]12C`, the Potency entry was “inactive”. Same read-out and setting: the same measure for `C=C1CC[C@@]2(OC1)O[C@H]1CC3[C@@H]4CC=C5C[C@@H](O)C[C@@H](O[C@@H]6OC[C@H](O)[C@H](O)[C@H]6O[C@@H]6O[C@@H](C)[C@H](O)[C@@H](O)[C@H]6O)[C@]5(C)C4CC[C@]3(C)[C@H]1[C@@H]2C` (stereo not given in full): “inactive”. The same measure, in the same setting: the same measure for `Cc1nc2cc(-c3cc(F)cc(C#N)c3)ccc2s1`: “inactive”; for `OC[C@H]1O[C@@H](OCCc2ccccc2)[C@H](O)[C@@H](O)[C@@H]1O`: “inactive”; for `O=C(OC[C@H]1O[C@@H](Oc2ccccc2CO)[C@H](O)[C@@H](O)[C@@H]1O)c1ccccc1`: “inactive”.

`COc1c2c(c(C)c3c1C(=O)OC3)OC1(C)CC(O)C34OC(OC)(CCC3(C)C1C2)OC4(C)CO` (stereo not given): the Potency result is “inactive”. With `CC1(C)CC[C@]2(C(=O)O[C@@H]3O[C@H](CO[C@@H]4O[C@H](CO[C@@H]5O[C@H](CO)[C@H](O)[C@H](O)[C@H]5O)[C@@H](O)[C@H](O)[C@H]4O)[C@@H](O)[C@H](O[C@@H]4O[C@H](CO)[C@@H](O)[C@H](O)[C@H]4O)[C@H]3O)[C@H](O)C[C@]3(C)C(=CCC4[C@@]5(C)CC[C@H](O[C@@H]6OC[C@@H](O)[C@H](O)[C@H]6O)[C@@](C)(C(=O)O)C5CC[C@]43C)[C@@H]2C1` (stereo not given in full), the activity, negative = inhibition is -3.7% [at 11.6 µM].

For `CC(C)=CC[C@H]1O[C@]2(O)C([C@H]3CCC4[C@@]5(C)CC[C@H](O[C@@H]6O[C@H](CO)[C@H](O)[C@H](O[C@@H]7O[C@H](CO)[C@@H](O)[C@H](O)[C@H]7O)[C@H]6O[C@@H]6O[C@@H](C)[C@H](O)[C@@H](O)[C@H]6O)C(C)(C)C5CC[C@@]4(C)[C@]3(C)[C@H]2O)[C@@]1(C)O` (stereo not given in full), the activity, negative = inhibition was -2.88% [at 11.6 µM].

For the compound `CC(C)=CCC/C(C)=C/CO[C@@H]1O[C@H](CO[C@@H]2O[C@@H](CO)[C@H](O)[C@H]2O)[C@@H](O)[C@H](O)[C@H]1O`, the Potency entry is “inactive”.

In the case of `Cc1cc(OCCN2CCOCC2)nn1-c1ccc2ccccc2c1`, the Potency entry is “inactive”.

In the case of `CC(=O)OC1CC(=O)C2(C)C3CC4=C(OC(C)CC4=O)OC3(C)CCC2C1(C)C` (stereo not given), the Potency entry is “inactive”.
